Several values for one entry are separate records, joined by “and”; a condition that tells them apart may be missing. Equal values may be shown once. Screen size: about 360,000 compounds; about 1,300 (0.36%) were called active. Many of the other results were omitted from the sample, so actives are more common in it than they were. A number with no mark means an inactive call.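 The calls were made as follows: active = corrected activity change at or below -50% at 5 µM; inactive = the rest.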

This assay is described as follows: cytotoxicity in KKLEB CF airway cells, primary screen, cytotoxicity control for CF NF-kB inhibitor project, cell-based, uHTS, fluorescence assay plates (AID 602141). The following applies: KKLEB CF airway cells viability, ATPlite luminescence, overnight; at 5 µM; active compounds read low; cells stimulated with P. aeruginosa culture filtrate. (In general: ATP-based viability assays read luminescence as a measure of living cells.)
`Cc1ccc(-c2cn3cc(C)ccc3n2)cc1`: the activity change (cytotoxicity) was -61.7% (active).

For the compound `O=C(NCC1CCCO1)c1cc2c([nH]c3ccccc32)c(-c2ccc(F)cc2)n1` (stereo not given), the activity change (cytotoxicity) is -5.3%. Turning to `CCOc1ccccc1NS(=O)(=O)c1cc2c3c(c1)C(C)C(=O)N3CCC2` (stereo not given), the activity change (cytotoxicity) is 7.2%. The result for `COc1ccc(C(N)c2csc(NC(=O)Nc3cccc(C(F)(F)F)c3)n2)cc1` (stereo not given) reads -18.3%.

Regarding `O=C(Nc1ccc(S(=O)(=O)N2CCCCCC2)cc1)c1c(F)cccc1F`, the activity change (cytotoxicity) is 5.1%. As for `COc1ccc(C(CC(=O)Nc2ccc(C)cc2)NC(=O)C(F)(F)F)cc1` (stereo not given), the figure is 6.9%. As for `Clc1ccc(-c2cc(-c3ccccn3)on2)c(Cl)c1`, the figure is -62.1% (active). Consider `O=S(=O)(O)CCN1CCOCC1`, for which the activity change (cytotoxicity) is -2.1%. `CCN1CCC(O)(/C=C/c2ccc(C)cc2)C(C(=O)/C=C/c2ccc(C)cc2)C1` (stereo not given): the activity change (cytotoxicity) is -73.7% (active). The result for `CN(Cc1ccccc1)S(=O)(=O)c1nnc(NC(=O)c2ccccc2F)s1` reads -8.6%. As for `O=C(NCc1ccncc1)c1ccc(NS(=O)(=O)c2cccc([N+](=O)[O-])c2)cc1`, the figure is -3%. As for `O=C1CCCN1C(=O)COc1ccc([N+](=O)[O-])cc1`, the figure is -6.8%; as for `COC(=O)C1CCCCN1C(=O)c1ccc(OC2CCN(C(C)=O)CC2)c(OC)c1` (stereo not given), 2.5%; as for `Cc1ccc(S(=O)(=O)N2CCCCC2)cc1NC(=O)CCNC(=O)c1ccccc1Cl`, 1.6%. On to `CCCCN=C1C([N+](=O)[O-])=CC=C2C1=NC1(CCCCC1)N2O`, for which the activity change (cytotoxicity) was -4.3%. As for `O=C(NCCN1C(=O)S/C(=C\c2cccnc2)C1=O)c1ccc(S(=O)(=O)N2CCCC2)cc1`, the figure is -6.2%; as for `O=C(NCC(F)(F)F)c1ccc(S(=O)(=O)NCCc2ccc3c(c2)OCCO3)cc1`, 19.2%; as for `O=[N+]([O-])/C=C1\CCCCCN1`, -1.7%. As to `CC(=O)NC(C(=O)NCC(N)=O)C(C)C` (stereo not given), the activity change (cytotoxicity) was -4.4%. Regarding `CCC/C(O)=C1\C(=O)CC(C)(C)CC1=Nc1ccccc1OC`, the activity change (cytotoxicity) is 21.9%. As for `COCCCNC(=O)C1CC(=O)N(CCc2ccc(F)cc2)C1` (stereo not given), the figure is 1.6%. In the case of `CC(=O)NCCn1c(SCC(=O)Nc2ccc(C)cc2)nc2ccccc2c1=O`, the activity change (cytotoxicity) was 4.4%.

On to `CC(C[N+](C)(C)C)OC(N)=O` (stereo not given), for which the activity change (cytotoxicity) was -65.7% (active).

On to `S=c1[nH]cc(-c2ccc(Cl)cc2)n1-c1ccccc1`, for which the activity change (cytotoxicity) is 6.2%.

On to `CCOC(=O)C1(Cc2cccc(OC)c2)CCN(Cc2csc(C(C)=O)c2)CC1`, for which the activity change (cytotoxicity) is -6%. Consider `COC(=O)c1ccccc1NC(=O)c1cncc(Br)c1`, for which the activity change (cytotoxicity) is 16%. The result for `CCOc1ccc(NC(=O)CN(C)C(=O)Cn2c(=O)cnc3ccccc32)cc1OCC` reads 3.8%. Take `COCCNC(=O)C1(C)CCCN(Cc2cccc(F)c2)C1` (stereo not given): the activity change (cytotoxicity) was 6.2%. As for `CC(=O)Nc1ccc(NC(=O)CC2CCCC2)cc1`, the figure is 6.6%; as for `COc1ccc(C2=NO[C@@H]3C(=O)N(Cc4ccccc4)C(=O)[C@H]23)cc1OC`, -0.3%; as for `CN(CC(=O)Nc1ccc(S(=O)(=O)N2CCCC2)cc1)Cc1ccc(Cl)c(Cl)c1`, -2.3%. As for `CC(C)NC(=O)C1(C)CCCCCN1C(=O)c1ccc(-c2ccccc2)cc1` (stereo not given), the figure is -2%; as for `C[C@H]1CN([C@@H](C)CO)C(=O)CCCn2cc(nn2)CO[C@@H]1CN(C)S(=O)(=O)c1cccc(C#N)c1`, 4.9%. As for `COc1ccccc1NC(=O)CSc1nnc(CNC(=O)c2ccccc2F)o1`, the figure is -0.3%; as for `O=C(Nc1cccc2ccccc12)c1[nH]c(-c2ccccc2)c2c1C(=O)N(C1CC1)C2=O`, -52.9% (active); as for `COc1ccc(NC(=O)COC(=O)C2COc3ccccc3O2)cc1` (stereo not given), 12.9%.

Take `COc1cc(NC(=O)c2cncc(-c3ccc(C#N)cc3)c2)cc(C(=O)Nc2cccc(C(F)(F)F)c2)c1`: the activity change (cytotoxicity) is 7.5% and 5.1%.

With `CC(=O)c1cccc(-c2cnc3c(NC=O)cc(-c4ccc(N(C)C)cc4)cn23)c1`, the activity change (cytotoxicity) is -27.1%.

`CC(=O)c1ccc(-c2cnc3c(NC=O)cc(-c4cccc(NS(C)(=O)=O)c4)cn23)cc1`: the activity change (cytotoxicity) is -51.7% (active).

In the case of `CCCNC(=O)CCn1cc(-c2ccc(OC)cc2)nc1CCN`, the activity change (cytotoxicity) was 2.3%. With `O=C(O)CC12CC3CC(C1)CC(n1ncc(NCc4ccc(F)cc4)c(Cl)c1=O)(C3)C2`, the activity change (cytotoxicity) is -4.6%.

Take `CN(C)c1ccc(C(=S)N2CCN(C(=S)Nc3ccc(Cl)cc3)CC2)cc1`: the activity change (cytotoxicity) was 5.1%. In the case of `NC(c1csc(NC(=O)Nc2cccc(C(F)(F)F)c2)n1)C1CCCCC1` (stereo not given), the activity change (cytotoxicity) was -57.8% (active). With `O=C(Nc1nnc(Cc2ccc(Cl)cc2)s1)c1cccnc1`, the activity change (cytotoxicity) is -6%. The result for `COc1cc(NC(=O)c2[nH]cnc2C(N)=O)cc(C(=O)Nc2cccc(C(F)(F)F)c2)c1` reads -61.7% (active); that for `Oc1ccc(Br)cc1/C=N/Nc1ccccn1`, -94.7% (active). Regarding `CCNC(=O)C1(C)CCCN(C(=O)c2ccc3ccccc3n2)C1` (stereo not given), the activity change (cytotoxicity) was -5.1%. As for `O=S(=O)(c1ccccc1)c1nc(Cc2ccccc2)oc1N1CCOCC1`, the figure is -0.9%; as for `Cc1cc(NC(=O)CSc2nc(C(C)C)nc3sc4c(c23)CCC(C)C4)no1` (stereo not given), -1.3%.

On to `COc1cccc(C(=O)Oc2cc(C)[nH]c(=O)c2[N+](=O)[O-])c1`, for which the activity change (cytotoxicity) was 0.5%. The result for `Cc1cc(C)cc(-c2nnc(SCC(=O)NC3CC3)o2)c1` reads 8.4%; that for `Cc1cc(C)c2c(=O)n3c(nc2c1)C(CC(C)C)NC(=O)c1cc2ccccc2cc1-3` (stereo not given), -9%; that for `COC(=O)c1ccc(C(=O)Nc2cc(Cl)ccc2Cl)cc1NC(=O)c1ccccc1C`, -62.7% (active). Turning to `CC(=O)c1ccc(NC(=O)C(C)N(C)CC(=O)Nc2ccccc2Cl)cc1` (stereo not given), the activity change (cytotoxicity) was -7%. As for `Cc1csc(NC(=O)CSc2ccc(-c3ccc(F)cc3)nn2)n1`, the figure is 8.5%. The result for `CCOc1ccc(NC(=O)CSc2nc3ccccc3c(=O)n2Cc2cccs2)cc1` reads -54.6% (active). The result for `Fc1ccc(OCc2nn3c(Cn4nnc5ccccc54)nnc3s2)cc1` reads -11.4%; that for `CCCSc1nsc(N)n1`, -4.9%.

As for `COc1ccc(CCNC(=O)CN(c2ccccc2)S(C)(=O)=O)cc1OC`, the activity change (cytotoxicity) was 8.4%. As for `Cc1c2cn[nH]c(=O)c2c(C)n1Cc1ccc(F)cc1`, the figure is -2.2%.
